Results as given in PubChem BioAssay (NCATS).
Inconclusive results are not listed. The source made the active and inactive calls. Calls come from the whole dose curve; as a rule, active = well fitted curve in the direction sought with a large enough effect; inconclusive = small, poorly fitted or top-dose-only effect, or another doubt; inactive = no such curve, though single readings can be large; an effect the other way counts as inactive or inconclusive.

Key:
[1] = Quantitative High-Throughput drug screen in 47 multiple myeloma cell lines against the NCATS MIPE library collection: Delta47_JCRB cell viability assay (AID 1918925; note: nearly all actives have a fitted effect of over 45% in size; note: potency is the fitted concentration of half-maximal effect)
Method in brief: (§1)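 qHTS of the MIPE 4.0 collection: 500 myeloma cells/well, 48 h drug exposure at 37C in 5% CO2, then CellTiter-Glo for 5 min at room temperature before luminescence reading.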

[2] = Quantitative High-Throughput drug screen in 47 multiple myeloma cell lines against the NCATS MIPE library collection: EJM_DSMZ cell viability assay (AID 1918926; note: nearly all actives have a fitted effect of over 30% in size; note: potency is the fitted concentration of half-maximal effect)
Method in brief: as §1

[3] = Quantitative High-Throughput drug screen in 47 multiple myeloma cell lines against the NCATS MIPE library collection: AMO1_DSMZ cell viability assay (AID 1918927; note: nearly all actives have a fitted effect of over 30% in size; note: potency is the fitted concentration of half-maximal effect)
Method in brief: as §1

[4] = Quantitative High-Throughput drug screen in 47 multiple myeloma cell lines against the NCATS MIPE library collection: ARD_JJKsccE7 cell viability assay (AID 1918929; note: potency is the fitted concentration of half-maximal effect)
Method in brief: as §1

[5] = Quantitative High-Throughput drug screen in 47 multiple myeloma cell lines against the NCATS MIPE library collection: KMM1_JCRB cell viability assay (AID 1918960); note: nearly all actives have a fitted effect of over 30% in size; note: potency is the fitted concentration of half-maximal effect
Method in brief: (§2)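 CellTiter-Glo luminescence after 48 h exposure gives viability, scaled between DMSO-only (100%) and media-only (0%) controls. Library compounds are pinned onto 500 myeloma cells per well, incubated at 37C with 5% CO2.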

[6] = Quantitative High-Throughput drug screen in 47 multiple myeloma cell lines against the NCATS MIPE library collection: Karpas417_ECACC cell viability assay (AID 1918961); conditions: Karpas417 myeloma viability, CellTiter-Glo ATP luminescence, 48 h; viability (% of DMSO): at 45.8 µM (top of the series); note: potency is the fitted concentration of half-maximal effect
Method in brief: (§3)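 Relative luminescence from CellTiter-Glo served as the viability signal, referenced to DMSO-treated (100%) and cell-free medium (0%) controls. Treatment lasted 48 hours at 37C with 500 cells per well.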

[7] = Quantitative High-Throughput drug screen in 47 multiple myeloma cell lines against the NCATS MIPE library collection: JIM3_ECACC cell viability assay (AID 1918963; note: nearly all actives have a fitted effect of over 35% in size; note: potency is the fitted concentration of half-maximal effect)
Method in brief: as §3

[8] = Quantitative High-Throughput drug screen in 47 multiple myeloma cell lines against the NCATS MIPE library collection: INA6_PLB cell viability assay (AID 1918965; note: nearly all actives have a fitted effect of over 55% in size; note: potency is the fitted concentration of half-maximal effect)
Method in brief: as §3

[9] = Quantitative High-Throughput drug screen in 47 multiple myeloma cell lines against the NCATS MIPE library collection: ARP1_JJKsccF8 cell viability assay (AID 1918928; note: nearly all actives have a fitted effect of over 40% in size)
Method in brief: as §2

[10] = Quantitative High-Throughput drug screen in 47 multiple myeloma cell lines against the NCATS MIPE library collection: JIM1_ECACC cell viability assay (AID 1918964; note: potency is the fitted concentration of half-maximal effect)
Method in brief: as §1

[11] = Quantitative High-Throughput drug screen in 47 multiple myeloma cell lines against the NCATS MIPE library collection: JJN3_DSMZ cell viability assay (AID 1918966; note: potency is the fitted concentration of half-maximal effect; nearly all actives have a fitted effect of over 50% in size)
Method in brief: as §1

[12] = Quantitative High-Throughput drug screen in 47 multiple myeloma cell lines against the NCATS MIPE library collection: Karpas25_ECACC cell viability assay (AID 1918968; note: nearly all actives have a fitted effect of over 35% in size; note: potency is the fitted concentration of half-maximal effect)
Method in brief: as §1

[13] = Quantitative High-Throughput drug screen in 47 multiple myeloma cell lines against the NCATS MIPE library collection: KMS27_JCRB cell viability assay (AID 1918970); conditions: KMS27 myeloma cells, CellTiter-Glo ATP viability, 48 h; viability (% of DMSO): at 45.8 µM (top of the series); note: nearly all actives have a fitted effect of over 30% in size; note: potency is the fitted concentration of half-maximal effect
Method in brief: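 Myeloma cells (500 per well) were exposed to MIPE 4.0 compounds for 48 h at 37 °C, 5% CO2; viability was read as ATP luminescence with CellTiter-Glo, normalized to DMSO-only (100%) and media-only (0%) wells.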

[14] = Quantitative High-Throughput drug screen in 47 multiple myeloma cell lines against the NCATS MIPE library collection: Karpas620_DSMZ cell viability assay (AID 1918959); note: nearly all actives have a fitted effect of over 30% in size; note: potency is the fitted concentration of half-maximal effect
Method in brief: as §3

[15] = Quantitative High-Throughput drug screen in 47 multiple myeloma cell lines against the NCATS MIPE library collection: KHM11_PLB cell viability assay (AID 1918962); note: nearly all actives have a fitted effect of over 35% in size
Method in brief: as §3

[16] = Quantitative High-Throughput drug screen in 47 multiple myeloma cell lines against the NCATS MIPE library collection: H1112_PLB cell viability assay (AID 1918967; note: nearly all actives have a fitted effect of over 30% in size; note: potency is the fitted concentration of half-maximal effect)
Method in brief: as §1

Measured: Potency

CC1=C(CC(=O)O)c2cc(F)ccc2C1=Cc1ccc(S(C)=O)cc1 (centres undefined)
active: [1] 3.72 µM | [2] 590 nM | [3] 4.18 µM | [4] 11.8 µM | [5] 20.9 µM | [6] 14.8 µM | [7] 13.2 µM | [8] 18.7 µM

CCOc1ccccc1N=Nc1c(C)[nH]n(-c2nc(-c3ccccc3)cs2)c1=O
inactive: [1] | [3] | [9] | [5] | [7] | [8]
active: [10] 1.66 µM | [11] 10.5 µM | [12] 1.66 µM | [13] 9.35 µM

NC(=O)c1ncn([C@@H]2O[C@H](CO)[C@@H](O)[C@@H]2O)n1
not listed: [3] | [5] | [6] | [9] | [11]
inactive: all other assays above

CN1CC(=O)N2C(Cc3c([nH]c4ccccc34)[C@H]2c2ccc3c(c2)OCO3)C1=O (some centres undefined)
inactive: [1] | [3] | [9] | [14] | [5] | [6] | [7] | [16] | [13]

CCC(=O)OCC(=O)[C@@]1(OC(=O)CC)[C@@H](C)C[C@@H]2[C@H]3CCC4=CC(=O)C=C[C@]4(C)[C@@]3(F)[C@@H](O)C[C@@]21C
inactive: [1] | [15] | [16]
active: [3] 9.35 µM | [4] 2.09 µM | [14] 2.35 µM | [6] 0.0935 µM | [10] 6.62 µM | [12] 0.118 µM | [13] 4.18 µM

Cc1cc(CS(=O)(=O)c2ccccc2)cc(OCc2ccc(CN3CCC[C@H]3CO)cc2)c1
active: [1] 14.8 µM | [3] 14.8 µM | [14] 14.8 µM | [6] 3.72 µM | [7] 20.9 µM | [8] 18.7 µM | [16] 16.6 µM | [12] 16.6 µM | [13] 4.18 µM
inactive: [2]

CCCCCCCCCCCCCC(=O)N[C@H](CO)[C@H](O)c1ccc([N+](=O)[O-])cc1
active: [1] 18.7 µM | [3] 10.5 µM | [4] 20.9 µM | [14] 16.6 µM | [5] 20.9 µM | [7] 26.4 µM | [10] 14.8 µM | [8] 23.5 µM | [11] 18.7 µM | [12] 18.7 µM | [13] 14.8 µM
